21 compounds from PubChem BioAssay (EPA / NIEHS) can be followed below.

Read-out in assay [1]: Thrombomodulin, THBD (gene 7056)
As to the kind of experiment: BSK_CASM3C_Thrombomodulin: BioMAP Diversity Plus: CASM3C Assay for Thrombomodulin Biomarker Activity (AID 2283051).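 Note: thrombomodulin protein level measured by ELISA 24 h after dosing.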 Conditions: primary human coronary artery smooth muscle cells; actives raise or lower the signal.

Read-out in assay [2]: Tissue Factor, F3 (gene 2152)
As to the kind of experiment: BSK_CASM3C_TissueFactor: BioMAP Diversity Plus: CASM3C Assay for Tissue Factor Biomarker Activity (AID 2283052).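 Note: cell surface tissue factor protein level read by ELISA.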 Conditions: primary human coronary artery smooth muscle cells; actives raise or lower the signal.

Read-out in assay [3]: Interferon-gamma inducible Protein 10 (IP10), CXCL10 (gene 3627)
The assay is described as follows: BSK_hDFCGF_IP10: BioMAP Diversity Plus: hDFCGF Assay for Interferon-gamma inducible Protein 10 (IP10) Biomarker Activity (AID 2283053). Conditions: primary human foreskin fibroblasts; actives raise or lower the signal. The method in brief:
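Chemical-treated human skin fibroblasts (primary) were sampled at 24 h for IP-10 by ELISA. Both increases and decreases relative to DMSO were scored.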

Read-out in assay [4]: Urokinase-type plasminogen activator receptor (uPAR), PLAUR (gene 5329)
As to the kind of experiment: BSK_CASM3C_uPAR: BioMAP Diversity Plus: CASM3C Assay for Urokinase-type plasminogen activator receptor (uPAR) Biomarker Activity (AID 2283054).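 Note: cell-surface uPAR protein level quantified by ELISA.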 Conditions: primary human coronary artery smooth muscle cells; actives raise or lower the signal.

Read-out in assay [5]: Vascular cell adhesion molecule 1 (VCAM1), VCAM1 (gene 7412)
The assay is described as follows: BSK_CASM3C_VCAM1: BioMAP Diversity Plus: CASM3C Assay for Vascular cell adhesion molecule 1 (VCAM1) Biomarker Activity (AID 2283055).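 Note: VCAM-1 protein level quantified by ELISA on the cells.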 Conditions: primary human coronary artery smooth muscle cells; actives raise or lower the signal.

Read-out in assay [6]: Collagen III, COL3A1 (gene 1281)
The assay is described as follows: BSK_hDFCGF_CollagenIII: BioMAP Diversity Plus: hDFCGF Assay for Collagen III Biomarker Activity (AID 2283056). Conditions: primary human foreskin fibroblasts; actives raise or lower the signal. The method in brief: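 Cells: human foreskin fibroblasts, primary. Dosing followed by 24 h incubation, then ELISA for collagen III. Both increases and decreases scored relative to DMSO.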

Read-out in assay [7]: Epidermal growth factor receptor (EGFR), EGFR (gene 1956)
The assay is described as follows: BSK_hDFCGF_EGFR: BioMAP Diversity Plus: hDFCGF Assay for Epidermal growth factor receptor (EGFR) Biomarker Activity (AID 2283057). Conditions: primary human foreskin fibroblasts; actives raise or lower the signal. The procedure, abridged: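 Cell-based multiplexed assay in primary human foreskin fibroblasts. EGFR is read by ELISA 24 h after treatment and compared with DMSO controls.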

Read-out in assay [8]: Interleukin-8 (IL8), CXCL8 (gene 3576)
As to the kind of experiment: BSK_hDFCGF_IL8: BioMAP Diversity Plus: hDFCGF Assay for Interleukin-8 (IL8) Biomarker Activity (AID 2283058). Conditions: primary human foreskin fibroblasts; actives raise or lower the signal. The method in brief: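 IL-8 levels from compound-treated primary human fibroblasts were read by ELISA at 24 h, with DMSO serving as baseline for bidirectional fitting.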

A short description of assay [9]: BSK_hDFCGF_Proliferation: Cell Proliferation Assessment in the BioMAP Diversity Plus: hDFCGF Assay (AID 2283059).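 Note: curves fitted for both rise and fall of signal versus DMSO baseline.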 Conditions: primary human foreskin fibroblasts. The method in brief: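 Steps: dose primary human dermal fibroblasts (foreskin); […] fix in 10% TCA; stain with 0.1% SRB; read 560 nm; fit gain or loss of signal against DMSO.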
Read-out in assay [10]: Macrophage colony-stimulating factor (MCSF), CSF1 (gene 1435)
The assay is described as follows: BSK_hDFCGF_MCSF: BioMAP Diversity Plus: hDFCGF Assay for Macrophage colony-stimulating factor (MCSF) Biomarker Activity (AID 2283060). Conditions: primary human foreskin fibroblasts; actives raise or lower the signal. The procedure, abridged:
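M-CSF levels, determined by ELISA, are taken at 24 h after dosing human skin fibroblasts. Responses in either direction are fitted with DMSO serving as the baseline.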

Calls of active or inactive are those of the source. Rule for the calls: active = hit-call score of the fitted dose curve at least 0.9, where 1 is the maximum; inactive = score below 0.9.

One may read the AC50 as the concentration at which the activity in the assay is half-maximal. As to `O=[N+]([O-])C(CO)(CO)CO`, the outcome in assay [1], in assay [2], in [3], in assay [4], in assay [5] and in [6] was inactive. Besides, the outcome in assay [7], in assay [8] and in assay [10] was inactive. In addition, the half-maximal activity concentration (AC50) in [9] was 14.1 µM (active).
Take `Oc1ccc2ccccc2c1N=Nc1ccccc1`: the values for the AC50 in assay [1] and in assay [9] were 1.36 µM (active) and 5.03 µM (active), respectively. The result in [2], in [3], in [4], in [5], in assay [6] and in assay [7] was inactive. Besides, the result in [8] and in [10] was inactive.
Consider `Cc1cccc(C)c1O`, for which the outcome in [1], in [2], in assay [3], in assay [4], in assay [5] and in [6] was inactive. For the same compound, the result in [7], in [8], in assay [9] and in assay [10] was inactive.
Regarding `Nc1ccc2c(c1)C(=O)c1ccccc1C2=O`, the result in assay [1], in [2], in assay [3], in assay [5], in [6] and in [7] was inactive. Also, the outcome in assay [8] and in assay [10] was inactive. The values for the concentration at half-maximal activity (AC50) in assay [4] and in [9] were 20 µM (active) and 4.98 µM (active), respectively.
For the compound `Cc1ccccc1Cl`, the outcome in [1], in [2], in [3], in assay [4], in assay [5] and in assay [6] was inactive. The outcome in assay [7], in [8], in assay [9] and in [10] was inactive.
As to `COc1ccc(S(=O)(=O)N2C(=O)[C@@](c3ccccc3OC)(N3C[C@H](O)C[C@H]3C(=O)N(C)C)c3cc(Cl)ccc32)c(OC)c1`, the result in [1], in [2], in assay [3], in [4], in [5] and in [6] was inactive. Moreover, the outcome in assay [7], in assay [8] and in assay [10] was inactive. Also, the AC50 in assay [9] is 30.5 µM (active).
In the case of `CC1(C)CC(N=C=O)CC(C)(CN=C=O)C1` (stereo not given), the result in [1], in [2], in assay [3], in assay [4], in [5] and in [6] was inactive. Further, the outcome in [7], in [8], in assay [9] and in assay [10] was inactive.
In the case of `CCCCCCCCCCC`, the outcome in [1], in [2], in [3], in [4], in [5] and in assay [6] was inactive. Also, the result in assay [7], in [8], in assay [9] and in assay [10] was inactive.
With `CN1CCN(Cc2cc(-c3ccc4[nH]c(=O)oc4c3)co2)[C@@H](c2ccc(F)cc2)C1`, the result in assay [1], in [2], in [3], in assay [4], in assay [5] and in assay [6] was inactive. The outcome in [7] and in assay [8] was inactive. For the same compound, the AC50 was 17.6 µM (active) in assay [9] and 8.77 µM (active) in assay [10].
For the compound `CC(=O)OCCOCCOCCOC(C)=O`, the outcome in assay [1], in [2], in assay [3], in assay [4], in assay [5] and in assay [6] was inactive. Further, the outcome in assay [7], in [8], in [9] and in assay [10] was inactive.
For `Oc1ccc2c(c1)OC[C@@H](N1CCC(O)(c3ccc(F)cc3)CC1)[C@H]2O`, the result in assay [1], in assay [2], in assay [3], in [4], in assay [5] and in assay [6] was inactive. Also, the outcome in [7], in [8], in assay [9] and in [10] was inactive.
`NS(=O)(=O)c1cc2c(cc1Cl)NCNS2(=O)=O`: the result in [1], in assay [2], in assay [3], in assay [4], in assay [5] and in assay [6] was inactive. Moreover, the outcome in assay [7], in assay [8], in [9] and in [10] was inactive.
Turning to `C1CCC(SSC2CCCCC2)CC1`, the AC50 in assay [1] was 14.8 µM (active); in assay [3], 30.4 µM (active); in [5] it was 28.8 µM (active); in [6], 11.7 µM (active); in [9], 15.9 µM (active); in assay [10] it was 20 µM (active). Also, the result in assay [2], in [4], in assay [7] and in assay [8] was inactive.
As to `NC(=O)Cn1c(=O)cc(CCN2CCN(c3nccc4sccc34)CC2)c2ccc(F)cc21`, the outcome in assay [1], in [2], in assay [3], in assay [4], in assay [5] and in assay [6] was inactive. Also, the result in assay [7], in assay [8], in assay [9] and in assay [10] was inactive.
Take `C=CCc1ccc(O)c(OC)c1`: the outcome in [1], in assay [2], in assay [3], in assay [4], in assay [5] and in assay [6] was inactive. Also, the result in assay [7], in assay [8], in assay [9] and in [10] was inactive.
In the case of `COc1cc(C=O)ccc1O`, the result in assay [1], in [2], in assay [3], in [4], in assay [5] and in assay [6] was inactive. For the same compound, the outcome in assay [7], in assay [8], in assay [9] and in assay [10] was inactive.
`Cc1ccc2ncccc2c1`: the result in [1], in assay [2], in assay [3], in [4], in assay [5] and in assay [6] was inactive. The outcome in assay [7], in [8], in assay [9] and in assay [10] was inactive.
On to `CCc1c(C(=O)NN2CCCCC2)nn(-c2ccc(Cl)cc2Cl)c1-c1ccc(Br)cc1`, for which the outcome in assay [1], in [2] and in assay [5] was inactive. Further, the AC50 in assay [3] is 4.55 µM (active); in [4], 25.1 µM (active); in assay [6], 0.483 µM (active); in [7] it was 1.65 µM (active); in assay [8] it was 3.39 µM (active); in assay [9] it was 1.73 µM (active). The half-maximal activity concentration (AC50) in assay [10] was 3.75 µM (active).
On to `Cc1nc(C)nc(N2C[C@@H](C)N(c3ccnc([C@@H](C)O)n3)[C@@H](C)C2)n1`, for which the outcome in assay [1], in assay [2], in [3], in assay [4], in assay [5] and in assay [6] was inactive. In addition, the result in [7], in assay [8], in assay [9] and in assay [10] was inactive.
Take `O=C(N[C@@H](Cc1ccccc1)[C@@H](O)C(=O)N1C[C@@H](O)[C@@H](O)C1)c1cc2cc(Cl)ccc2[nH]1`: the outcome in [1], in assay [2], in assay [3], in [4], in assay [5] and in [6] was inactive. In addition, the outcome in assay [7], in assay [8], in assay [9] and in assay [10] was inactive.
With `CC(CO)OC(C)CO` (stereo not given) (tested in a mixture with another compound), the result in assay [1], in [2], in assay [3], in [4], in assay [5] and in [6] was inactive. The result in assay [7], in assay [8], in [9] and in assay [10] was inactive.
